Results reported in PubChem BioAssay (NCI).
This is part of a sample that, as a whole, favours compounds with a hit. Of some 83,000 tested, about 20% had one in any assay.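 Compound tested at a single concentration for 48 hours in 96-well plates; a percent growth value below 10 was scored as active.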 Active and inactive are the calls of the source.

Each molecule was assayed on MDA-MB-468 breast (assay: NCI-60 one-dose screen, 48 h (100 = growth as untreated, 0 = no growth, -100 = all killed)). Settings: 10 µM unless noted.
With `COc1ccc(Nc2[nH]n3c(=O)cc(-c4ccccc4)nc3c2C(=O)Nc2ccc(C)cc2)c(OC)c1` the growth was 58.6% (inactive). `CCN(CC)CCCN1C(=O)c2c(c(C)c3c(oc4cc(O)ccc43)c2C)C1=O` was tested, and the growth was 102% (inactive). For `CC(C)OP(=O)(CCC(=O)c1c[nH]c2ccccc12)OC(C)C`, the growth was 107% (inactive). With `O=c1oc2ccc(F)cc2c(=O)n1-c1ccc(Br)cc1F` the growth was 0.698% (active). With `COc1ccc(/C=N/Nc2nc3ccccc3s2)cc1` the growth was 84.8% (inactive). For `C=C(c1ccc(OC)c(/C=C/C(=O)c2ccc3c(c2)OCO3)c1)c1cc(OC)c(OC)c(OC)c1`, the growth was 37.4% (inactive). With `COc1cccc2cc(-c3nc(C4CCC(C(=O)O)CC4)n4ncnc(N)c34)[nH]c12` (stereo not given) the growth was -22.3% (active). In the case of `O=C1/C=C/[C@@H](O)[C@@H]2C[C@@H](O)C[C@H]2/C=C/CCC[C@H](C(F)(F)F)O1`, the growth is reported as -69.1% (active). With `O=C1CCn2c1c(O)c1ccccc1c2=O` the growth was 105% (inactive). `CC(=O)n1nc(C(=O)OC(C)(C)c2ccccc2)c2ccccc21` was tested, and the growth was 93.3% (inactive). With `O=C(O)C(=Cc1c2ccccc2cc2ccccc12)C(=O)O` the growth was 116% (inactive). In the case of `O=C(Nc1cccc(Cn2c(=O)[nH]c3ccc(Oc4ncccn4)cc3c2=O)c1)c1ccc(Cl)cc1`, the growth is reported as 16.8% (inactive). In the case of `Cc1nc(-c2cn3c(n2)-c2ccc(-c4cnn(C(C)(C)C(N)=O)c4)cc2OCC3)n(C(C)C)n1`, the growth is reported as -20.6% (active). `CCC(=O)Nc1nnc(Cc2ccc(OC)c(OC)c2)s1` was tested, and the growth was -2.42% (active). For `CCCCCCC(C)CC1=C(O)c2ccccc2C(=O)C1=O` (stereo not given), the growth was 1.43% (active). `Nc1nnc(C(=O)c2cnc3n(c2=O)CCCCC3)s1` was tested, and the growth was 90.4% (inactive). In the case of `CCOC(=O)C(c1ccccc1)N1C(=O)c2ccccc2C1=O` (stereo not given), the growth is reported as 137% (inactive). In the case of `COC(=O)c1ccc2[nH]c(O)c(C(=Nc3ccc(N(C)C(=O)CN4CCN(C)CC4)cc3)c3ccc(N)cc3)c2c1`, the growth is reported as 62% (inactive). In the case of `O=C(CNS(=O)(=O)Cc1ccccc1)NNc1ccccc1`, the growth is reported as 79.4% (inactive). In the case of `C=C(C)[C@@H]1CC[C@]2(C(=O)N3CCN(C)CC3)CC[C@]3(C)[C@H](CC[C@@H]4[C@@]5(C)CC[C@H](O)C(C)(C)[C@@H]5CC[C@]43C)[C@@H]12`, the growth is reported as -67.3% (active). `CCOc1ccc(Br)cc1/C=N\N=C\c1cc(Br)ccc1OCC` was tested, and the growth was 128% (inactive). With `Cc1nc2c(nnn2-c2ccccc2)c2nc(-c3ccccc3)oc(=O)c12` the growth was 110% (inactive). With `C#C[C@]1(O)CC[C@H]2[C@@H]3CC=C4c5nc(N)sc5CC[C@]4(C)[C@H]3CC[C@@]21C` the growth was 34% (inactive). With `COc1cc2nc(N3CCCC3)nc(Nc3ccccc3)c2cc1OC` the growth was -38.2% (active). For `Cc1nc2cc(Nc3nc(Nc4ccc(F)cc4)nc(-c4ccc(Cl)cc4)n3)ccc2n1Cc1ccccc1`, the growth was 74.3% (inactive).
